Measurements reported in PubChem BioAssay.
Inconclusive results are not listed. Activity calls are given as the source filed them.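 How the source made its calls, unless noted: active means normalized viability below 100% at a tested concentration; inactive means the rest.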

How the values were obtained:
[1] = growth inhibition of DIPG glioma cells, dose response, cell-based, SU-DIPG-XVII, MIPE5.0, CellTiter-Glo, qHTS (AID 1347060; cut-off not given, nearly all actives have AC50 up to about 26 µM;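 further: cells exposed to compound for 48 hours before viability readout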); settings: SU-DIPG-XVII viability, CellTiter-Glo ATP luminescence
[2] = growth inhibition of DIPG glioma cells, dose response, cell-based, SU-DIPG-XIII, MIPE4.0, CellTiter-Glo, qHTS (AID 1347061; cut-off not given, nearly all actives have AC50 up to about 37 µM;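 further: cells exposed to compound for 48 hours before readout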); settings: SU-DIPG-XIII viability, CellTiter-Glo ATP luminescence
[3] = growth inhibition of DIPG glioma cells, dose response, cell-based, JHH-DIPG-1, MIPE4.0, CellTiter-Glo, qHTS (AID 1347062; cut-off not given, nearly all actives have AC50 up to about 27 µM;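 further: cells exposed to compound for two days before readout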); settings: JHH-DIPG-1 viability, CellTiter-Glo ATP luminescence
[4] = growth inhibition of DIPG glioma cells, dose response, cell-based, SU-DIPG-IV, MIPE4.0, CellTiter-Glo, qHTS (AID 1347063; cut-off not given, nearly all actives have AC50 up to about 30 µM;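 further: compound exposure lasted 48 hours before the viability readout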); settings: SU-DIPG-IV viability, CellTiter-Glo ATP luminescence
[5] = growth inhibition of DIPG glioma cells, dose response, cell-based, SU-DIPG-XIII, MIPE5.0, CellTiter-Glo, qHTS (AID 1347064; cut-off not given, nearly all actives have AC50 up to about 23 µM;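 further: cells exposed to compound for 48 hours before the viability read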); settings: SU-DIPG-XIII viability, CellTiter-Glo ATP luminescence
[6] = viability loss in pontine glioma line – cell-based, SU-DIPG-XXV, MIPE5.0, CellTiter-Glo, qHTS, dose response (AID 1347065; cut-off not given, nearly all actives have AC50 up to about 26 µM;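 further: cells exposed to compound for 48 hours before ATP readout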); settings: CellTiter-Glo ATP luminescence
[7] = SU-DIPG-VI glioma cell viability, MIPE4.0 library, CellTiter-Glo luminescence, qHTS (AID 1347066; cut-off not given, nearly all actives have AC50 up to about 30 µM;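 further: cells exposed to compound for 48 hours before readout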); settings: CellTiter-Glo ATP luminescence
[8] = JHH-DIPG-1 glioma cell viability, MIPE5.0 library, CellTiter-Glo luminescence, qHTS (AID 1347067; cut-off not given, nearly all actives have AC50 up to about 26 µM;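 further: cells exposed to compound for 48 hours before readout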); settings: JHH-DIPG-1 glioma viability, CellTiter-Glo ATP luminescence
[9] = SU-DIPG-XXV glioma cell viability, MIPE5.0 library, qHTS (AID 1347068; cut-off not given, nearly all actives have IC50 up to about 30 µM;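 further: cells exposed to compound for 48 hours before viability readout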)
[10] = sensitizers of A549 cells to miR-34 induction, primary screen, imaging, A549 dox-inducible miR-34, nuclei and caspase counts (AID 1347080;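 active means compounds whose cell count with miR-34 switched on is under 0.7 times the count with it off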); settings: A549 miR-34 inducible, Hoechst nuclei count, 48 h
[11] = modifiers of HSF1 nuclear foci, imaging, Selleck Cancer Library (AID 1347162; in the data active means plate-normalised HSF1 focus index below about 0.46); settings: human cells, at 10 µM; SSMD: measured here: HSF1 foci SSMD mean; cell count: measured here: cell number; plate-normalised HSF1 focus index: stronger effect = lower value
[12] = survival rescue of mitochondrial mutant cells in low glucose, primary screen, MELAS cybrids, Rieske KO mouse fibroblasts, CellTiter-Glo (AID 1508586;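 active means mean z-score across replicates of 1.96 or higher in either the MELAS or the Rieske mutant cell line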;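 further: z relative to plate mean and SD of compound and empty wells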)
[13] = ovarian cancer cell viability with rucaparib, profiling panel, oncology-focused library, rucaparib conditional (AID 1508598); settings: patient-derived ovarian cancer cells, CellTiter-Glo viability, 144 h, stronger effect = lower value
[14] = LFS_MB_P medulloblastoma growth inhibition, cell-based, chromothripsis tumors, cisplatin or BGB combos (AID 1671449; in the data active means inhibition above about 80%;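 further: cells exposed for 96 hours; 0% = vehicle DMSO and 100% = killing by high DMSO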); settings: LFS_MB_P medulloblastoma cells
[15] = HDN33 neuroblastoma growth inhibition, cell-based, chromothripsis tumors, cisplatin or BGB combos (AID 1671450; in the data active means inhibition above about 80%;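 further: cells exposed to compound for four days; 0% = vehicle DMSO and 100% = cell killing by high DMSO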); settings: HDN33 neuroblastoma cells, stronger effect = higher value
[16] = ICB984 medulloblastoma cell growth inhibition, synergistic combos for chromothripsis tumors, cisplatin or BGB combos (AID 1671451; call rule not given here;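 further: cells exposed for 96 hours before readout; 0% = vehicle DMSO and 100% = killing by high DMSO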); settings: ICB984 medulloblastoma cells, drug combinations, stronger effect = higher value
[17] = HTB85 osteosarcoma cell growth inhibition, synergistic combos for chromothripsis tumors, BGB or cisplatin IC20 combos (AID 1671453; in the data active means inhibition above about 80%;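 further: cells exposed for 96 hours before readout; 0% = vehicle DMSO and 100% = high DMSO killing control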); settings: HTB85 osteosarcoma cells, drug combinations, stronger effect = higher value
[18] = MDA-MB-436 breast carcinoma cell growth inhibition, synergistic combos for chromothripsis tumors, BGB or cisplatin combos (AID 1671458; call rule not given here;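 further: cells exposed for 96 hours; 0% = vehicle DMSO and 100% = killing by high DMSO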); settings: MDA-MB-436 breast carcinoma growth inhibition, drug combinations, stronger effect = higher value
[19] = growth inhibition of BT084 medulloblastoma cells, cell-based, ICGC_MB145, cisplatin and BGB IC40 combos (AID 1671461; in the data active means inhibition above about 80%;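 further: cells exposed to drugs for 96 hours; 0% = vehicle DMSO and 100% = high DMSO full killing control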); settings: drug combinations, stronger effect = higher value
[20] = growth inhibition of RCMB18 medulloblastoma cells, cell-based, cisplatin and BGB IC40 combos (AID 1671462; in the data active means inhibition above about 80%;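 further: cells exposed to compound for four days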); settings: stronger effect = higher value
[21] = stronger effect = lower value, cell number ratio, induced over uninduced
[22] = measured here: relative caspase fold change +Dox/-Dox
[23] = measured here: total cells with miR-34 induction, stronger effect = lower value
[24] = measured here: total cells without miR-34 induction
[25] = MELAS cybrid survival, CellTiter-Glo 48 h, stronger effect = higher value
[26] = Rieske KO mouse fibroblast survival, CellTiter-Glo 72 h

For COc1ncc(-c2ccc3nccc(-c4ccnnc4)c3c2)cc1NS(=O)(=O)c1ccc(F)cc1F, the AC50 [1] was 26.3 nM (active), the AC50 [2] was 46.9 nM (active) and the AC50 [3] was 1660 nM (active). For the same molecule, the AC50 [4] was 10.5 nM (active), the AC50 [5] was 46.8 nM (active) and the AC50 [6] was 16.6 nM (active). The AC50 [7] was 33.2 nM (active), the AC50 [8] was 93.4 nM (active) and the IC50 [9] was 105 nM (active). The fold change [10, 21] was 1.04 (inactive), the fold change [10, 22] was 0.656 and the cell count [10, 23] was 1270. It also gave a cell count [10, 24] of 1220, an SSMD [11] of -1.81 and a cell count [11] of 6380. The plate-normalised HSF1 focus index [11] was 0.907 (inactive), the z-score [12, 25] was 1.15 (inactive) and the z-score [12, 26] was -2.62. For the same molecule, the viability ([13]; at 0.000305 µM, OCI-C5x cells, with rucaparib 10 µM, 100% = cells with rucaparib alone) was 107% (inactive), the viability ([13]; at 0.000305 µM, OCI-C5x cells, without rucaparib) was 105% (inactive) and the viability ([13]; at 0.000305 µM, OCI-P5x cells, with rucaparib 20 µM, 100% = cells with rucaparib alone) was 86.7% (active). The viability ([13]; at 0.000305 µM, OCI-P5x cells, without rucaparib) was 84.8% (active), the viability ([13]; at 0.00122 µM, OCI-C5x cells, with rucaparib 10 µM, 100% = cells with rucaparib alone) was 84.7% (active) and the viability ([13]; at 0.00122 µM, OCI-C5x cells, without rucaparib) was 89.8% (active). For the same molecule, the viability ([13]; at 0.00122 µM, OCI-P5x cells, with rucaparib 20 µM, 100% = cells with rucaparib alone) was 67.8% (active), the viability ([13]; at 0.00122 µM, OCI-P5x cells, without rucaparib) was 69.1% (active) and the viability ([13]; at 0.00488 µM, OCI-C5x cells, with rucaparib 10 µM, 100% = cells with rucaparib alone) was 62.5% (active). For the same molecule, the viability ([13]; at 0.00488 µM, OCI-C5x cells, without rucaparib) was 53.2% (active), the viability ([13]; at 0.00488 µM, OCI-P5x cells, with rucaparib 20 µM, 100% = cells with rucaparib alone) was 43.9% (active) and the viability ([13]; at 0.00488 µM, OCI-P5x cells, without rucaparib) was 46.3% (active). For the same molecule, the viability ([13]; at 0.0195 µM, OCI-C5x cells, with rucaparib 10 µM, 100% = cells with rucaparib alone) was 39.4% (active), the viability ([13]; at 0.0195 µM, OCI-C5x cells, without rucaparib) was 37.6% (active) and the viability ([13]; at 0.0195 µM, OCI-P5x cells, with rucaparib 20 µM, 100% = cells with rucaparib alone) was 31.6% (active). The viability ([13]; at 0.0195 µM, OCI-P5x cells, without rucaparib) was 27% (active), the viability ([13]; at 0.0781 µM, OCI-C5x cells, with rucaparib 10 µM, 100% = cells with rucaparib alone) was 32.8% (active) and the viability ([13]; at 0.0781 µM, OCI-C5x cells, without rucaparib) was 30.6% (active). For the same molecule, the viability ([13]; at 0.0781 µM, OCI-P5x cells, with rucaparib 20 µM, 100% = cells with rucaparib alone) was 24.3% (active), the viability ([13]; at 0.0781 µM, OCI-P5x cells, without rucaparib) was 17.1% (active) and the viability ([13]; at 0.313 µM, OCI-C5x cells, with rucaparib 10 µM, 100% = cells with rucaparib alone) was 23.7% (active). The viability ([13]; at 0.313 µM, OCI-C5x cells, without rucaparib) was 23.6% (active), the viability ([13]; at 0.313 µM, OCI-P5x cells, with rucaparib 20 µM, 100% = cells with rucaparib alone) was 17.6% (active) and the viability ([13]; at 0.313 µM, OCI-P5x cells, without rucaparib) was 11% (active). For the same molecule, the viability ([13]; at 1.25 µM, OCI-C5x cells, with rucaparib 10 µM, 100% = cells with rucaparib alone) was 23.9% (active), the viability ([13]; at 1.25 µM, OCI-C5x cells, without rucaparib) was 23.5% (active) and the viability ([13]; at 1.25 µM, OCI-P5x cells, with rucaparib 20 µM, 100% = cells with rucaparib alone) was 13.9% (active). The viability ([13]; at 1.25 µM, OCI-P5x cells, without rucaparib) was 8.06% (active), the viability ([13]; at 5 µM, OCI-C5x cells, with rucaparib 10 µM, 100% = cells with rucaparib alone) was 10.5% (active) and the viability ([13]; at 5 µM, OCI-C5x cells, without rucaparib) was 9.68% (active). The viability ([13]; at 5 µM, OCI-P5x cells, with rucaparib 20 µM, 100% = cells with rucaparib alone) was 2.14% (active) and the viability ([13]; at 5 µM, OCI-P5x cells, without rucaparib) was 1.41% (active).

For Nc1ncnc2c1c(-c1cnc3[nH]ccc3c1)nn2C1CCCC1, the AC50 [1] was 934 nM (active), the AC50 [2] was 3720 nM (active) and the AC50 [3] was 6620 nM (active). The AC50 [4] was 296 nM (active), the AC50 [5] was 1320 nM (active) and the AC50 [6] was 661 nM (active). The AC50 [7] was 4690 nM (active), the AC50 [8] was 1660 nM (active) and the IC50 [9] was 1660 nM (active). The fold change [10, 21] was 0.933 (inactive), the fold change [10, 22] was 0.447 and the cell count [10, 23] was 1360. For the same molecule, the cell count [10, 24] was 1460, the z-score [12, 25] was 2.61 (active) and the z-score [12, 26] was -3.58. The inhibition ([14]; at 0.5 µM, stronger effect = higher value) was -21.6% (inactive), the inhibition ([14]; measured here: combination with BGB IC20, at 0.005 µM) was -12.8% and the inhibition ([14]; measured here: combination with BGB IC40, at 0.005 µM) was -34.4%. For the same molecule, the inhibition ([14]; measured here: combination with BGB IC40, at 0.05 µM) was -33.1%, the inhibition ([14]; measured here: combination with cisplatin, at 0.5 µM, stronger effect = higher value) was -37.9% and the inhibition ([14]; measured here: combination with cisplatin, at 5 µM, stronger effect = higher value) was 101%. For the same molecule, the inhibition ([15]; BGB combo, at 5 µM) was 93.7%, the inhibition ([15]; at 0.5 µM) was 34.8% (inactive) and the inhibition ([15]; cisplatin combo, at 5 µM) was 89.8%. The inhibition ([15]; measured here: with BGB IC20 combination, at 0.5 µM) was 27.9%, the inhibition ([15]; measured here: with cisplatin IC20 combination, at 0.5 µM) was 38.9% and the inhibition ([15]; single agent, at 5 µM) was 94.1%. It also gave an inhibition ([16]; BGB IC20 combo, at 0.005 µM) of 3.47%, an inhibition ([16]; BGB IC40 combo, at 0.005 µM) of 0.136% and an inhibition ([16]; BGB IC40 combo, at 0.05 µM) of 75.2%. The inhibition ([16]; at 0.5 µM) was -26.8% (inactive), the inhibition ([16]; cisplatin combo, at 0.05 µM) was 74.3% and the inhibition ([16]; cisplatin combo, at 0.5 µM) was -46.2%. The inhibition ([16]; cisplatin combo, at 5 µM) was -4.06%, the inhibition ([16]; measured here: 5 uM single agent, at 5 µM) was -4.21% and the inhibition ([17]; at 0.5 µM) was 49.5% (inactive). The inhibition ([17]; measured here: with BGB IC20, at 0.5 µM) was 55.4%, the inhibition ([17]; measured here: with BGB IC20, at 5 µM) was 97.6% and the inhibition ([17]; measured here: with cisplatin IC20, at 0.5 µM) was 38.8%. The inhibition ([17]; measured here: with cisplatin IC20, at 5 µM) was 94.1%, the inhibition ([17]; single agent, at 5 µM) was 95.9% and the inhibition ([18]; at 0.5 µM) was -11.6% (inactive). The inhibition ([18]; measured here: BGB combination, at 0.5 µM) was 0.573%, the inhibition ([18]; measured here: BGB combination, at 5 µM) was 42.9% and the inhibition ([18]; measured here: cisplatin combination, at 0.5 µM) was -39.3%. The inhibition ([18]; measured here: cisplatin combination, at 5 µM) was 36.2%, the inhibition ([19]; at 0.5 µM) was 26.7% (inactive) and the inhibition ([19]; cisplatin combination, at 0.5 µM) was 42.3%. It also gave an inhibition ([19]; cisplatin combination, at 5 µM) of 38.7%, an inhibition ([19]; measured here: BGB IC40 combination 0.05 uM, at 0.05 µM) of -23% and an inhibition ([19]; single agent, at 5 µM) of 59.1%. For the same molecule, the inhibition ([20]; at 0.5 µM) was 1.21% (inactive), the inhibition ([20]; cisplatin combo, at 5 µM) was 73.6% and the inhibition ([20]; measured here: BGB IC40 combination, at 0.05 µM) was -7.03%. The inhibition ([20]; measured here: combination with cisplatin, at 0.5 µM) was -23.9% and the inhibition ([20]; single agent, at 5 µM) was 64.6%.
